Assay [1] can be described thus: qHTS assay to identify small molecule antagonists of the glucocorticoid receptor (GR) signaling pathway - cell viability counter screen (AID 720693). Also: nearly all actives have a fitted effect of over 55% in size.
Assay [2] can be described thus: qHTS assay for identifying genotoxic compounds that show differential cytotoxicity against isogenic chicken DT40 cell lines with known DNA damage response pathways - wild type cell line (AID 743012). Also: nearly all actives have a fitted effect of over 60% in size. Also: potency is read from the fitted curve at half-maximal effect. The method, boiled down:
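Wild type DT40, 300 cells/well, ~0.5 h settle at 37 C/5% CO2; compounds in DMSO added by pintool; 40 h at 37 C/5% CO2; CellTiter-Glo, 30 min RT; luminescence.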

Assay [3] in a line: qHTS assay for identifying genotoxic compounds that show differential cytotoxicity against isogenic chicken DT40 cell lines with known DNA damage response pathways - Rev3 mutant cell line (AID 743014). Also: nearly all actives have a fitted effect of over 55% in size. Also: potency is read from the fitted curve at half-maximal effect.
The nature of assay [4]: qHTS assay for identifying genotoxic compounds that show differential cytotoxicity against isogenic chicken DT40 cell lines with known DNA damage response pathways - Rad54/Ku70 mutant cell line (AID 743015). Also: nearly all actives have a fitted effect of over 60% in size. Also: potency is read from the fitted curve at half-maximal effect.
Assay [5] can be described thus: qHTS assay to identify small molecule antagonists of the androgen receptor (AR) signaling pathway - cell viability counter screen (AID 743033; also: nearly all actives have a fitted effect of over 45% in size).
Assay [6] in a line: qHTS assay to identify small molecule antagonists of the androgen receptor (AR) signaling pathway using the MDA cell line - cell viability counter screen (AID 743041; also: nearly all actives have a fitted effect of over 45% in size). The method, boiled down:
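Cells were plated at 3,000 per well and left 5 h. Compounds in DMSO were then pinned in, followed by R1881. After 16 h at 37C, CellTiter-Fluor fluorescence gave viability.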

The record followed here is PubChem BioAssay (Tox21).

Where “and” joins values, the source holds several entries; their conditions need not be identical. Identical values can stand only once. Records with an inconclusive call do not appear. Calls of active or inactive are those of the source. Calls follow the shape of the dose curve; as a rule, active = well fitted curve in the direction sought with a large enough effect in the repeat runs; inconclusive = weak or mixed curves; inactive = no such curve, though single readings can be large; an effect the other way counts as inactive or inconclusive.

Take `CC(=O)Oc1cccc(C(=O)O)c1OC(C)=O`: the Potency result in assay [1], in assay [2], in assay [3], in assay [4], in assay [5] and in assay [6] was “inactive” in each case.

Consider `NC[C@@H]1O[C@H](O[C@H]2[C@@H](O)[C@H](O[C@@H]3[C@@H](O)[C@H](N)C[C@H](N)[C@H]3O[C@H]3O[C@H](CO)[C@@H](O)[C@H](O)[C@H]3N)O[C@@H]2CO)[C@H](N)[C@@H](O)[C@@H]1O`, for which the Potency result in assay [1], in assay [2], in assay [3], in assay [4], in assay [5] and in assay [6] was “inactive” each time.

With `CC1(C)S[C@@H]2[C@H](NC(=O)C(C(=O)O)c3ccsc3)C(=O)N2[C@H]1C(=O)O` (some centres not stated), the Potency entry in assay [1], in assay [2], in assay [3], in assay [4], in assay [5] and in assay [6] was “inactive” throughout.

`COc1cc2[nH]c(C)c(CCN3CCN(c4ccccc4)CC3)c2cc1OC`: the Potency entry in assay [1], in assay [5] and in assay [6] was “inactive” each time. Also, the Potency is 18.8 µM (active) in assay [2], 26.6 µM (active) in assay [3] and 29.8 µM (active) in assay [4].

Take `CN=C(NC)NCc1ccccc1`: the Potency result in assay [1], in assay [2], in assay [3], in assay [4], in assay [5] and in assay [6] was “inactive” throughout.

As to `CN1CCC(OC(=O)C(Oc2ccc(Cl)cc2)Oc2ccc(Cl)cc2)CC1`, the Potency entry in assay [1], in assay [2], in assay [3], in assay [4], in assay [5] and in assay [6] was “inactive” throughout.

For the compound `CN1CCN(C(c2ccccc2)c2ccc(Cl)cc2)CC1` (configuration not stated), the Potency entry in assay [1], in assay [5] and in assay [6] was “inactive” throughout. For the same compound, the Potency is 9.02 µM (active) in assay [2], 10.1 µM (active) in assay [3] and 11.4 µM (active) in assay [4].

With `O=C1NCCN1c1ncc([N+](=O)[O-])s1`, the Potency entry in assay [1], in assay [2], in assay [3], in assay [4], in assay [5] and in assay [6] was “inactive” each time.

`O=C(O)COc1ccc(CCNS(=O)(=O)c2ccccc2)s1`: the Potency entry in assay [1], in assay [2], in assay [3], in assay [4], in assay [5] and in assay [6] was “inactive” throughout.

For `COC1=C(C(=O)O)N2C(=O)[C@@H](NC(=O)[C@H](N)C3=CCC=CC3)[C@H]2SC1`, the Potency result in assay [1], in assay [2], in assay [3], in assay [4], in assay [5] and in assay [6] was “inactive” throughout.

Consider `O=C(c1cc2ccccc2o1)N1CCN(Cc2ccccc2)CC1`, for which the Potency entry in assay [1], in assay [5] and in assay [6] was “inactive” throughout. Besides, the Potency in assay [2] was 26.6 µM (active); in assay [3], 29.8 µM (active); in assay [4], 29.8 µM (active).

Turning to `CC(C)(S)[C@@H](N)C(=O)O`, the Potency result in assay [1], in assay [2], in assay [3], in assay [4], in assay [5] and in assay [6] was “inactive” in each case.

Consider `CC(O)CN(C)C` (configuration not stated), for which the Potency entry in assay [1], in assay [2], in assay [3], in assay [4], in assay [5] and in assay [6] was “inactive” each time.

Turning to `CCCCC(=O)OCC(=O)[C@]1(O)Cc2c(O)c3c(c(O)c2[C@@H](O[C@H]2C[C@H](NC(=O)C(F)(F)F)[C@H](O)[C@H](C)O2)C1)C(=O)c1c(OC)cccc1C3=O`, the Potency entry in assay [1], in assay [5] and in assay [6] was “inactive” in each case. Further, the Potency was 1.5 µM (active) in assay [2], 1.88 µM (active) in assay [3] and 0.211 µM (active) in assay [4].

As to `CC(C)(C)CC(=O)OCC(=O)[C@@]12OC(C)(C)O[C@@H]1C[C@H]1[C@@H]3CCC4=CC(=O)C=C[C@]4(C)[C@@]3(F)[C@@H](O)C[C@@]12C`, the Potency entry in assay [1], in assay [2], in assay [3], in assay [4], in assay [5] and in assay [6] was “inactive” throughout.

`COc1ccc(C(=O)CCC(=O)O)c2ccccc12`: the Potency result in assay [1], in assay [2], in assay [3], in assay [4], in assay [5] and in assay [6] was “inactive” each time.

For `CC1CS(=O)(=O)CCN1/N=C/c1ccc([N+](=O)[O-])o1` (configuration not stated), the Potency entry in assay [1], in assay [2], in assay [3], in assay [4], in assay [5] and in assay [6] was “inactive” each time.

As for `CC1C(=O)CC2C3(C)CCC2(C(C)C(=O)O)C(=O)C13` (configuration not stated), the Potency result in assay [1], in assay [2], in assay [3], in assay [4], in assay [5] and in assay [6] was “inactive” each time.

With `CO[C@@H]1[C@@H](O[C@@H]2O[C@H](C)[C@@H](O[C@H]3C[C@@](C)(O)[C@@H](OC(=O)CC(C)C)[C@H](C)O3)[C@H](N(C)C)[C@H]2O)[C@@H](CC=O)C[C@@H](C)[C@@H](O)/C=C/C=C/C[C@@H](C)OC(=O)C[C@H]1O`, the Potency result in assay [1], in assay [5] and in assay [6] was “inactive” in each case. For the same compound, the Potency in assay [2] was 2.66 µM (active) and 3.76 µM (active); in assay [3], 5.96 µM (active) and 7.5 µM (active); in assay [4] it was 6.68 µM (active) and 9.44 µM (active).

On to `CO[C@H]1C[C@H](O[C@@H]2/C(C)=C/C[C@@H]3C[C@@H](C[C@]4(CC[C@H](C)[C@@H](C5CCCCC5)O4)O3)OC(=O)[C@@H]3C=C(C)/C(=N/O)[C@H]4OC/C(=C\C=C\[C@@H]2C)[C@]43O)O[C@@H](C)[C@@H]1O`, for which the Potency result in assay [1], in assay [2], in assay [3], in assay [4], in assay [5] and in assay [6] was “inactive” in each case.

Turning to `O=C(O[C@H]1CN2CCC1CC2)N1CCc2ccccc2[C@@H]1c1ccccc1`, the Potency entry in assay [1], in assay [5] and in assay [6] was “inactive” throughout. The Potency in assay [2] is 11.9 µM (active); in assay [3] it was 26.6 µM (active); in assay [4] it was 26.6 µM (active).

Regarding `COc1cc([C@@H]2c3cc4c(cc3C(O[C@@H]3O[C@@H]5CO[C@@H](C)O[C@H]5[C@H](O)[C@H]3O)C3COC(=O)[C@@H]32)OCO4)cc(OC)c1OP(=O)(O)O` (some centres not stated), the Potency result in assay [1], in assay [5] and in assay [6] was “inactive” in each case. Moreover, the Potency is 531 nM (active) and 750 nM (active) in assay [2]; 1.68 µM (active) and 2.37 µM (active) in assay [3]; 53.1 nM (active) and 75 nM (active) in assay [4].
